The record followed here is PubChem BioAssay.

Experiment [1] deals with Human papillomavirus type 1a protein E7 (residues 44-93). The experiment is described as follows: small molecules binding HPV E7 44-93 – biochemical, small-molecule microarray, residues 44-93, 635 nm fluorescence, primary screen (AID 1108).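 Note: E7 fragment applied at 1 µg/mL in TBST for 1 h at 4 C; score combines spot fluorescence with its signal to noise ratio.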 The following applies: fluorescence 635 nm, higher = more signal.
A short description of experiment [2]: hepatitis C replication reporter changes, two-sided – Huh7 cells, luciferase reporter, HCV replication inhibitor project, primary screen (AID 1109).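 Note: huh7 hepatoma cells harbouring a luciferase neomycin HCV replicon reporter; luciferase luminescence as measure of HCV replicon replication; test concentration not given here.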 Particulars: Huh7 HCV replicon luciferase reporter, 48 h; higher = more signal. On the technique in general: A reporter such as luciferase makes a cellular process visible.
Experiment [3] has as its target Left-right determination factor 2 (Homo sapiens) (UniProt O00292). In words: small molecules binding LEFTY2 protein – biochemical, small-molecule microarray, 635 nm fluorescence scan, primary screen (AID 1110). Particulars: higher = more signal.
For experiment [4], the target named is Calmodulin-1 (Homo sapiens) (UniProt P0DP23). In words: small molecules binding calmodulin-1 with EGTA – biochemical, small-molecule microarray, Cy5-labelled CALM1, profiling panel (AID 1111).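 Note: labelled calmodulin applied in Tris saline Tween buffer holding calcium plus EGTA and DTT.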 Particulars: Cy5-CALM1 binding fluorescence, higher = more signal.
The target is the same in experiment [5]. The experiment is described as follows: small molecules binding Ca-loaded calmodulin-1 – biochemical, small-molecule microarray, Cy5-labelled CALM1, plus calcium, artefact control for SMM control-protein annotation, profiling panel (AID 1112).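 Note: score merges spot fluorescence with signal to noise from triplicate slides.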 The following applies: Cy5-CALM1 binding fluorescence, higher = more signal.
A short description of experiment [6]: probe aWnt5a binding to arrayed compounds – biochemical, biotinylated probe, 635/667 nm fluorescence, primary screen (AID 1113).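 Note: score merges 667 nm fluorescence intensity with signal-to-noise per printed feature.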 The following applies: small-molecule microarray, higher = more signal.
A short description of experiment [7]: probe aShh binding to arrayed compounds – biochemical, biotinylated probe, 635/667 nm fluorescence, primary screen (AID 1114).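 Note: probe is biotin-labelled aShh protein from a stem cell growth factor screen; measures binding of labelled protein to compounds printed on the slide; score merges feature fluorescence at 667 nm with signal-to-noise.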 Particulars: small-molecule microarray, higher = more signal.
Experiment [8] can be described thus: probe aNog binding to arrayed compounds – biochemical, biotinylated probe, 635/667 nm fluorescence, primary screen (AID 1115).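 Note: probe is biotinylated aNog protein used at 0.15 µg/mL for 1 h at 4 C; z-score combines 667 nm fluorescence of each spot with its signal to noise.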 Particulars: small-molecule microarray, higher = more signal.
In experiment [9] the target is Torsin-1A-interacting protein 1 (Homo sapiens) (UniProt Q5JTV8). In words: compound microarray binding of lysate hLAP1 – cell lysate, small-molecule microarray, COS7 lysate, 635/667 nm fluorescence, primary screen (AID 1116). Particulars: 635 nm fluorescence, higher = more signal.
The target in experiment [10] is Alpha-bungarotoxin (Bungarus multicinctus) (UniProt P60615). In words: compounds binding labelled alpha-BTX control protein – biochemical, small-molecule microarray, Alexa647 label, 635/667 nm fluorescence, artefact control for SMM control protein annotation, profiling panel (AID 1117). The following applies: alpha-BTX-A647 binding fluorescence, higher = more signal.
Alpha-bungarotoxin (Bungarus multicinctus), sequence (P60615 whole entry, looked up): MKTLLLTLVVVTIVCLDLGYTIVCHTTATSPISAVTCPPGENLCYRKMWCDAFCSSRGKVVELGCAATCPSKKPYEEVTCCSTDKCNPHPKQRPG

Torsin-1A-interacting protein 1 (Homo sapiens), sequence (Q5JTV8 whole entry, looked up): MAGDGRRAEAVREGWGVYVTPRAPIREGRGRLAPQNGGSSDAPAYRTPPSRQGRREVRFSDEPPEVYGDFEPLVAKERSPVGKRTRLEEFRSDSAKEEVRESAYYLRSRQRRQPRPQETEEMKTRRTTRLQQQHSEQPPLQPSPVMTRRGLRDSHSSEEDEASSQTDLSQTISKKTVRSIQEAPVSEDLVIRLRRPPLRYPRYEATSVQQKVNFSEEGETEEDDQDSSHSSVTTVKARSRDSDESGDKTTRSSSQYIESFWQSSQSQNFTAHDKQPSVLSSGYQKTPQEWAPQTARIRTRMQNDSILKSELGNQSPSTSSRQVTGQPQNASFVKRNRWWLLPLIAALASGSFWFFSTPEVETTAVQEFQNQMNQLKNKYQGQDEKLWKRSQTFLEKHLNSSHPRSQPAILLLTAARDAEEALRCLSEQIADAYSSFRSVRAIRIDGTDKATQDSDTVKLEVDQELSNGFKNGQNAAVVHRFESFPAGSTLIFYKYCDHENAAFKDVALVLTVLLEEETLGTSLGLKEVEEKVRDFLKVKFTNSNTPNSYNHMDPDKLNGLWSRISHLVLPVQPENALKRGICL
Left-right determination factor 2 (Homo sapiens), sequence (O00292 whole entry, looked up): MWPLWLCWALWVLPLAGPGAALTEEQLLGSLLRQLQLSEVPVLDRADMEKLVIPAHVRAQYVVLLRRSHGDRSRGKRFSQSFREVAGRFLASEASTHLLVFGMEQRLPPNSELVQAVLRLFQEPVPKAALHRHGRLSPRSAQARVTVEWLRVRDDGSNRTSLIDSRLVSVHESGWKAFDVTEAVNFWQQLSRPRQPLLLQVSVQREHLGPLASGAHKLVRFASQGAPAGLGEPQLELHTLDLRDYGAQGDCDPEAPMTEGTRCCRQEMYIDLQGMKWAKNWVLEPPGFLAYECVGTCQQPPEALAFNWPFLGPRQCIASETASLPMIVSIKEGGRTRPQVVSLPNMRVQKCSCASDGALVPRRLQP

As to `CCOC(=O)NN=C1C[C@@H](O)[C@@H](O)[C@@H]2[C@@H]3C(=O)N([C@@H](C)c4ccccc4)C(=O)[C@@H]3CC[C@H]12`, the composite z-score is 0.171 in experiment [1]; 0.0792 in experiment [3]; -0.258 in experiment [4]; -0.453 in experiment [5]; -0.124 in [6]; -0.117 in experiment [7]. Moreover, the composite z-score was -0.287 in experiment [8], 2.53 in [9] and -0.0914 in experiment [10]. In experiment [2], this molecule registered a z-score of -0.789.

`CCc1cc2c(nc1CC)CCN(CCC(C)=NO[C@H](C)c1cn([C@H](CO)Cc3ccccc3)nn1)C2`: the composite z-score in experiment [1] was 0.21; in experiment [3], 0.437; in experiment [4], -0.315; in [5], -0.439; in [6], -0.0165; in experiment [7] it was 1.19. Further, the values for the composite z-score in experiment [8], in experiment [9] and in experiment [10] were -0.4, 0.967 and 0.568, respectively. In addition, the z-score in experiment [2] was -2.38.

Consider `CC=CC1=C(CO)C(=O)[C@@H]2O[C@@H]2C1=O`, for which the composite z-score is -1.52 in experiment [1]; 1.27 in [3]; -1.58 in experiment [4]; -1.61 in experiment [5]; -0.145 in experiment [6]; -0.304 in experiment [7]. Moreover, the composite z-score in experiment [8] was 0.0947; in experiment [9], -0.822; in experiment [10], 0.177. The z-score in experiment [2] is -2.28.

`Cc1ccc(S(=O)(=O)NC(CCc2ccccc2)CC(=O)C(C)(C)C)cc1` (stereo not given): the composite z-score in experiment [1] is 0.52; in experiment [3], 0.445; in experiment [4] it was -0.0921; in experiment [5], -0.418; in experiment [6] it was -0.125; in experiment [7], 0.304. Further, the composite z-score is -0.0626 in experiment [8], -0.0055 in experiment [9] and 0.369 in experiment [10]. Also, the z-score in experiment [2] was -2.04.

`CC(C)CON=C1[C@H]2CCn3c(=O)n(Cc4cc5c(cc4Cl)OCO5)c(=O)n3[C@H]2[C@H](O)[C@@H]2O[C@H]12`: the composite z-score in experiment [1] was 0.271; in [3] it was 0.389; in experiment [4] it was -0.0844; in experiment [5], -0.635; in experiment [6], -0.0758; in experiment [7], 0.0815. The composite z-score in [8] was -0.329; in experiment [9], 0.38; in [10], 0.351. The molecule further came in with a z-score in experiment [2] of 0.0671.

Take `COC(=O)CC=C[C@@H](C)[C@H](OCc1cccc(-c2ccccc2)c1)C1CCCCC1`: the composite z-score in experiment [1] was -0.533; in experiment [3], 0.134; in experiment [4], -0.532; in experiment [5], 0.472; in experiment [6], -0.12; in experiment [7] it was -0.0694. Moreover, the results for the composite z-score in [8], in [9] and in experiment [10] were -0.168, 0.14 and 1.9, respectively. This molecule also returned a z-score in [2] of 1.04.

As for `C[C@H]1Cc2c(COc3ccccc3)nc3c(c2CO1)CN(CCOc1ccccc1)CC3`, the composite z-score in [1] is 1.14; in [3], 0.635; in [4], 0.625; in [5], -0.255; in [6], -0.172; in [7] it was 0.0144. The composite z-score in [8] is -0.502; in experiment [9] it was 0.647; in [10] it was 0.161. The z-score in [2] was -0.228.

In the case of `O=C1C2=CC[C@H]3C(=O)N(c4cccc(Oc5ccccc5)c4)C(=O)[C@H]3[C@H]2[C@H](O)[C@@H]2O[C@H]12`, the composite z-score is 0.792 in experiment [1]; 0.516 in experiment [3]; 0.0194 in experiment [4]; -0.32 in [5]; -0.157 in [6]; -0.273 in experiment [7]. The composite z-score is -0.224 in [8], 0.257 in experiment [9] and 0.281 in [10]. The molecule also had a z-score in [2] of -4.64.

For the molecule `C=COC[C@@H]1CN2[C@@H](CC[C@@H](C)[C@@H]2c2ccc(Br)cc2)C(=O)O1`, the composite z-score is -0.0205 in [1]; -0.0429 in [3]; -0.941 in experiment [4]; -1.26 in [5]; -0.124 in experiment [6]; 0.0284 in experiment [7]. Besides, the composite z-score in [8] was -0.0079; in [9], -0.111; in [10] it was 0.259. This molecule also came in with a z-score in experiment [2] of -0.0522.

As for `CC(C)=CCCC(C)=CCON=C1C[C@@H](O)[C@@H](O)[C@@H]2[C@@H]3C(=O)N(c4cccc(Oc5ccccc5)c4)C(=O)[C@@H]3CC[C@@H]12`, the composite z-score is 1.21 in experiment [1]; 0.353 in experiment [3]; 0.33 in experiment [4]; -0.126 in experiment [5]; -0.13 in experiment [6]; -0.0064 in experiment [7]. For the same molecule, the composite z-score in experiment [8] was -0.287; in [9], 0.444; in [10], 0.305. The molecule also yielded a z-score in experiment [2] of -1.36.

Consider `C#CCCCON=C1C[C@@H](O)[C@@H](O)[C@@H]2[C@@H]3C(=O)N(CC)C(=O)[C@@H]3CC[C@@H]12`, for which the composite z-score is 0.431 in experiment [1]; 0.507 in experiment [3]; -0.4 in experiment [4]; -0.749 in experiment [5]; -0.164 in [6]; -0.197 in [7]. Further, the composite z-score in experiment [8] was -0.133; in experiment [9], 0.586; in experiment [10] it was 1.27. Also, the z-score in experiment [2] is -0.113.

`CCN1C(=O)[C@H]2[C@H]3[C@H](O)[C@H](O)CC(=O)[C@H]3CC[C@H]2C1=O`: the composite z-score in experiment [1] is 0.566; in experiment [3], 0.872; in [4], -0.123; in experiment [5], -0.448; in experiment [6] it was -0.0472; in [7], 0.0278. Also, the composite z-score in experiment [8] is -0.158; in experiment [9] it was 0.161; in experiment [10], 0.113. Further, the z-score in experiment [2] was -0.693.

With `CCOC(=O)[C@H](Cc1ccccc1)NC(=O)CCC1CC(OC(=O)NCCc2ccc(F)cc2)CC2(CCCC(COC(=O)NCCc3ccccc3OC)O2)O1` (stereo not given in full), the composite z-score in experiment [1] is 1.37; in [3], 0.515; in [4], 0.63; in [5], -0.403; in experiment [6], -0.0236; in [7], 0.0278. Also, the composite z-score in experiment [8] was -0.285; in experiment [9] it was 0.705; in experiment [10] it was 0.473. The molecule also had a z-score in experiment [2] of -1.19.
